# Screens as filed in PubChem BioAssay.
# ELG1 repair inh: ELG1-dependent DNA repair inhibition; HEK293T ELG1-luciferase reporter, luminescence, 16 h; DNA damage induced by 5-fluorouridine; Potency, µM (doses to about 46.1 µM), for inactives: top-dose activity change, negative = inhibition, actives largely listed as inhibitors; 2.3% of 330,000 active; AID 504467; note: % is set by controls: 0 for no effect and ±100 for the full control effect; nearly all actives have a fitted effect of over 55% in size
#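 Quantitative HTS, concentration-response format. 2,000 cells/well co-treated with 5-fluorouridine and compound, 16 hr in 5% CO2 at 37 °C; ONE-Glo luminescence read after 30 min.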
# Nrf2 activator: activates Nrf2 signaling; AREc32 ARE-luciferase reporter (MCF7-derived line), luminescence, 24 h; Potency, µM (series often up to 46.1 µM), for the others: top-dose activation, hits mostly activators; 0.31% of 410,000 active; note: % of control where 0% means no effect; nearly all actives have a fitted effect of over 65% in size
#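 Luciferase luminescence (Steady-Glo, 30 min at room temperature) served as the read-out of ARE activation in AREc32 cells treated with compounds for 24 hr at 37 deg C.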
# IDH1 R132H inh: blocks human mutant IDH1 R132H enzyme. O75874. IDH1-R132H enzyme, NADPH consumption, diaphorase/resazurin fluorescence. Potency, µM (titrated, usually from 76.6 µM), for the others: at the top dose activity change, negative = inhibition, actives largely listed as inhibitors. 0.093% of 390,000 active. AID 602179; note: % is set by controls: 0 for no effect and ±100 for the full control effect; nearly all actives have a fitted effect of over 65% in size
# Target sequence (O75874 whole entry R132H, stated change not applied): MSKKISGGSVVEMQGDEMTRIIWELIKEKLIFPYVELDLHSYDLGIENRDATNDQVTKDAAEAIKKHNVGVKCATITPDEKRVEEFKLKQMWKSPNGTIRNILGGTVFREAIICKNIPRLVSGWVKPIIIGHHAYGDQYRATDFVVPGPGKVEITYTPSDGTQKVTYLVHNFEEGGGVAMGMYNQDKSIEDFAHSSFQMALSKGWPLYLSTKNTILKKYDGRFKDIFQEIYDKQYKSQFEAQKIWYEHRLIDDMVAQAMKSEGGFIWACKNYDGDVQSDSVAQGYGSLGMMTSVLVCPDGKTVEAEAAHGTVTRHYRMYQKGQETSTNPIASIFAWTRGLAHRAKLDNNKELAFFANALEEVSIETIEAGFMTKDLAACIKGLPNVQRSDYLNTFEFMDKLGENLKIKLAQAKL
#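 IDH1-R132H (0.5 ug/mL dispensed) in pH 7.5 Tris buffer was preincubated 30 min with compound, then given a substrate mix of 0.016 mM NADPH and 2 mM alpha-KG for 80 min at room temperature; remaining NADPH was read by diaphorase/resazurin fluorescence.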
# A549 tox: A549 cytotoxicity, counter-screen for Nrf2 inhibitors. A549 ARE-Fluc cells, CellTiter-Fluor viability, 18-24 h. Potency, µM (top dose mostly 46 µM), for inactives: at the top dose activity change, negative = cytotoxicity, most hits filed as inhibitors. 0.16% of 390,000 active. AID 504648; note: % is set by controls: 0 for no effect and ±100 for the full control effect
#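 Cytotoxicity counterscreen: CellTiter-Fluor fluorescence was measured in A549 ARE_Fluc cells after 18-24 h of compound exposure in a concentration series. The subsequent BugLite luminescent read reports ARE-luciferase activity.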
# Nrf2 block: inhibitors of Nrf2 signaling; Potency, µM (top dose mostly 46 µM), without a hit: at the top dose activity change, negative = inhibition, usual class: inhibitors; AID 504444; 2.1% of 360,000 active; A549 ARE-Fluc reporter, luciferase luminescence, 18-24 h; note: % is set by controls: 0 for no effect and ±100 for the full control effect; nearly all actives have a fitted effect of over 60% in size
#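 Cells were seeded and rested 2 h, then exposed to compounds for 18-24 h. CellTiter-Fluor was read first as a viability measure. BugLite was added 15 min before the final luminescent read of ARE-luciferase activity in A549 cells.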
# Active calls of the source: *; ? = inconclusive; nt = no result shown; [ ] = another dose, or the depositor's remark. Most compounds without a hit are left out; they make up all but 3.8% or so of the library. Calls come from the whole dose curve; as a rule, active = well fitted curve in the direction sought with a large enough effect; inconclusive = small, poorly fitted or top-dose-only effect, or another doubt; inactive = no such curve, though single readings can be large; an effect the other way counts as inactive or inconclusive. Potency is the fitted concentration of half-maximal effect.
SMILES,ELG1 repair inh,Nrf2 activator,IDH1 R132H inh,A549 tox,Nrf2 block
CCN(Cc1nc2ccccc2c(=O)[nH]1)C(=O)c1ccc(C)c(NC(=O)c2ccco2)c1,?,1.6%,-2.5%,-9.6%,16.4µM*
O=C(Nc1nc2ccc(Cl)cc2s1)c1ccc(S(=O)(=O)N2CCCC2)cc1,nt,0.6%,8.0%,-1.7%,nt
Cc1cnc(NC(=O)c2nn(C)cc2[N+](=O)[O-])s1,15.4%,-0.3%,-2.9%,-6.5%,?
Cc1ccc(NS(=O)(=O)c2ccc3ccccc3c2)cc1C,nt,nt,nt,16.2%,?
O=C(c1ccccc1)N1CCN(c2nc(-c3cccs3)nc3ccccc23)CC1,nt,nt,nt,-11.1%,?
CCN(CCCNC(=O)c1cc(Nc2ccccc2OC)nc2ccccc12)c1cccc(C)c1,nt,2.6%,0.0%,-1.5%,4.0%
CN(C(=O)c1ccc(Oc2ccc([N+](=O)[O-])cc2)cc1)C1CCCCC1,-27.7%,6.2%,5.2%,-7.7%,25.9µM*
CCCCn1c(SCc2nc3ccccc3s2)nc2cc(S(N)(=O)=O)ccc21,18.4µM*,10.0%,3.9%,-14.4%,?
N=c1c2c(n(Cc3ccc([N+](=O)[O-])cc3)c3c1CCC3)CCCC2,8.2µM*,-1.1%,-2.9%,-9.8%,?
CN(CC(=O)Nc1cc(S(=O)(=O)N2CCCC2)ccc1Cl)Cc1cccs1,?,1.5%,6.0%,-8.3%,25.9µM*
O=C(NCCCc1nc2ccccc2n1Cc1cccc(Cl)c1)c1ccco1,nt,7.7%,-9.5%,6.0%,-3.4%
CCCCCn1c(CN(C)Cc2ccccc2)nc2c1c(=O)n(C)c(=O)n2C,18.4µM*,0.0%,-0.2%,-19.8%,18.4µM*
CCn1cc(C(=O)OCC(=O)OC2CC(C)CCC2C(C)C)c(=O)c2ccc(C)nc21 (stereo not given),?,0.2%,1.0%,?,20.6µM*
CCOC(=O)c1cccc(NC(=O)c2oc3c(c2C)-c2nn(CC)cc2CC3)c1,nt,3.2%,1.9%,9.5%,-4.2%
Cn1ncc2c(Nc3ccc(O)cc3)nc(Cl)nc21,?,2.9%,9.4%,-3.1%,-14.4%
COc1ccc(-c2csc(NC(=O)C3CCCCN3S(=O)(=O)c3ccccc3)n2)cc1 (stereo not given),-15.9%,2.9%,-1.9%,-29.7%,23.1µM*
Cc1ccccc1OCC(=O)NCC(=O)OCC(=O)c1ccc(F)cc1,nt,nt,nt,-0.3%,-20.4%
CCn1c(SCC(=O)Nc2nccs2)nnc1-c1ccc(S(=O)(=O)N2CCCCCC2)cc1,20.6µM*,0.4%,-2.4%,-13.3%,-26.5%
COc1ccccc1N1CCN(c2ncccc2-c2nc(-c3ccc(Cl)cc3)no2)CC1,nt,3.9%,-0.9%,-10.3%,?
COc1cc(-c2cc(C(=O)OCC(=O)NC3CC3)c3ccccc3n2)cc(OC)c1OC,11.6µM*,2.9%,-0.2%,0.6%,?
CCC(C)(C)n1nnnc1C(c1cc2cc(C)cc(C)c2[nH]c1=O)N1CCCC1 (stereo not given),14.6µM*,3.4%,-5.1%,-4.9%,4.6%
O=C(c1cnn2c(C(F)(F)F)cc(-c3cccs3)nc12)N1CCOCC1,?,-0.7%,-3.3%,-8.5%,-6.2%
Cc1ccc(CN2C(=O)C3(SCC(=O)N3c3ccc(C)c(C)c3)c3ccccc32)cc1 (stereo not given),nt,4.5%,3.1%,-21.6%,?
CCn1cc(S(=O)(=O)c2ccc(OC)cc2)c(=O)c2cc(F)c(N3CCC(C)CC3)cc21,nt,0.1%,1.4%,0.2%,16.4µM*
CC(C)(C)c1ccc2c(c1)OC(C(=O)N/N=C\c1ccncc1)CO2 (stereo not given),14.6µM*,3.0%,3.5%,-1.5%,-19.6%
SMILES,ELG1 repair inh,Nrf2 activator,IDH1 R132H inh,A549 tox,Nrf2 block
O=C(Cn1ncc(Cl)c(Cl)c1=O)Nc1ccc2c(c1)OCO2,6.51µM*,?,-8.5%,-4.6%,5.4%
Cc1nn2c3c(cnc2c1-c1ccccc1)C(=O)CC(c1ccco1)C3 (stereo not given),?,1.26µM*,1.8%,-12.4%,-24.8%
Cc1ccc(Oc2c(C(F)(F)F)oc3c(CN4CCCCC4C)c(O)ccc3c2=O)cc1 (stereo not given),nt,4.9%,0.0%,-0.6%,4.3%
Cc1nc(N/N=C/c2ccc(O)cc2O)cc(N2CCOCC2)n1,?,0.1%,15.6%,1.7%,20.6µM*
COc1ccccc1OCC(=O)NNc1c2ccccc2nc2ccccc12,?,3.0%,-5.2%,?,20.6µM*
CCc1nc(C)cn1S(=O)(=O)c1cc(Br)ccc1OC,?,-0.3%,-5.6%,?,23.1µM*
COc1ccc(NC(=O)c2cccc(Oc3ccc([N+](=O)[O-])cc3Cl)c2)cc1,-21.0%,0.2%,5.8%,?,?
Cc1cnc2c3c(cc(Cl)c2c1)-c1ccccc1S(=O)(=O)N3,nt,nt,nt,16.4µM*,6.51µM*
Cc1cc2c(SCC(=O)NC3CCCC3)ncnc2s1,14.0%,2.5%,3.0%,5.4%,4.8%
COc1ccc(-c2nc(-c3cccs3)no2)cc1,?,2.4%,0.0%,4.8%,?
Cc1cc(-c2ccc(C)c(S(=O)(=O)N3CCN(c4ccc(F)cc4)CC3)c2)on1,-11.7%,-0.3%,20.4%,-5.9%,8.2µM*
Cn1c(-c2ccccc2)cccc1=O,?,0.5%,10.5%,-1.5%,nt
Cc1ccc(-c2nc3ccccc3n3c(C)nnc23)cc1,4.0%,nt,nt,nt,nt
Cc1nncn1-c1ccc(C(=O)Nc2cc(F)ccc2F)cc1,nt,-1.1%,0.9%,5.8%,nt
O=C(NCc1cccs1)c1ccc2ccccc2n1,?,2.1%,-2.5%,-5.0%,?
Cc1ccsc1C(=O)OCC(=O)N1CC(C)CC(C)C1 (stereo not given),17.8%,0.5%,2.0%,-2.9%,5.7%
O=C(NCCC1=CCCCC1)c1coc(=O)c(Br)c1,-4.4%,12.6µM*,1.5%,-27.6%,?
CC1CN(S(=O)(=O)c2cccc(C(=O)Nc3ccccc3N3CCOCC3)c2)CC(C)O1 (stereo not given),-24.6%,-0.1%,11.1%,0.5%,?
CN(C)CCNc1ncnc2c1sc1nc(N3CCOCC3)c3c(c12)CC(C)(C)SC3,0.1%,3.6%,4.2%,?,-1.9%
COc1ccc(S(=O)(=O)Nc2cc3c(cc2NCc2ccccc2)n(C)c(=O)n3C)cc1,nt,11.2µM*,34.1%,-3.6%,-8.6%
Cc1nc(-c2ccccc2)sc1-c1nc(-c2cccnc2)ncc1S(=O)(=O)c1ccccc1,?,-0.5%,-0.3%,?,23.1µM*
